Among the data in PubChem BioAssay AID1063 (University of Pittsburgh Molecular Library Screening Center, 2008) are inhibition values, retold here.

The campaign covered roughly 200,000 compounds. About 18,000 (9%) were called active. The sample holds actives, similar compounds and a random draw of the others, so the mix is not that of the screen. A number with no mark means an inactive call. Cut-off read from the data, not from the text of the source: active = inhibition above about 50%; inactive = the rest.

The nature of the assay: antileishmanial activity against promastigotes – primary screen (AID 1063).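 Note: promastigotes grown with compound for 44 hours at 28 °C.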 The conditions noted are these: Leishmania major promastigotes, resazurin fluorescence viability; at 10 µM; hits give high values. (Resazurin is reduced to fluorescent resorufin, in cell work by metabolically active cells.)
What is called inhibition is the relative decrease from the control value, in per cent. Consider `COc1ccc2nc(Nc3nc(-c4ccncc4)cs3)sc2c1`, for which the inhibition is 7.68%.

As to `Cc1cccc(/C=N/NC(=O)CNc2cccc3ccccc23)n1`, the inhibition is 1.6%.

As to `CCc1ccc(NC(=O)c2ccc(Cn3cc([N+](=O)[O-])cn3)cc2)cc1`, the inhibition is -3.55%.

With `S=C1SCN(CCN2CCOCC2)CN1Cc1ccccc1`, the inhibition is 86.7% (active).

For the compound `CCOc1cccc(/C=C/c2ccc3ccccc3n2)c1OC(C)=O`, the inhibition is 66% (active).

`COc1ccc(C2CC(c3cccs3)=NN2C(=O)COC(=O)c2cc3ccccc3cc2O)cc1OC` (centres undefined): the inhibition was 58% (active).

In the case of `CCS(=O)(=O)N1Cc2ccccc2CC1C(=O)Nc1nc2ccc(F)cc2s1` (centres undefined), the inhibition is 19.1%.

In the case of `O=C(CCNC(=O)Cn1ccc2ccccc2c1=O)NCCC1=CCCCC1`, the inhibition was -3.42%.

With `Cn1cccc1C(C#N)c1ccccc1C#N` (centres undefined), the inhibition is 4.16%.

In the case of `Cc1[nH]n(-c2cccc(Cl)c2)c(=O)c1-c1ccc(Cl)cc1`, the inhibition was 53.3% (active).

Consider `COc1cc([N+](=O)[O-])ccc1NC(=O)CN1CCCC1`, for which the inhibition is -4.3%.

`CC1CCCCC1NC(=O)COC(=O)Cc1ccc(Br)cc1` (centres undefined): the inhibition is -8.18%.

Take `CC1=CC2=NC(=O)CC(C)(C(=O)N(CC(=O)NC(C)(C)C)Cc3ccccc3)N2C=C1` (centres undefined): the inhibition was -6.31%.

Consider `COc1ccc(-c2ccc(CCC(=O)O)n2-c2ccc(O)cc2)cc1`, for which the inhibition is -1.18%.

For `O=C(NN1C(=O)C2C3C=CC(O3)C2C1=O)c1ccccc1` (centres undefined), the inhibition is -9.99%.

For `O=C(O)COc1ccc(/C=N/O)cc1Br`, the inhibition is -4.34%.

As to `CCCOC1CCCN(Cc2cn(C)nc2-c2ccccc2F)C1` (centres undefined), the inhibition was -5.85%.

Turning to `O=C(NCc1ccccc1)C1=C[C@H](C2CC2)C[C@H](OCc2ccc(CO)cc2)O1`, the inhibition was 6.42%.

Take `O=C1CCC(=O)N1c1ccc(NCCc2ccccc2F)c([N+](=O)[O-])c1`: the inhibition is -3.12%.

As for `COc1ccc(/C=N/NC(=O)c2ccncc2)cc1CN1CCCc2ccccc21`, the inhibition is 63.4% (active).

As for `COC(c1ccccc1)c1nnc(CCC(=O)N2CCN(CCOc3ccccc3)CC2)o1` (centres undefined), the inhibition is -4.38%.

Consider `CCn1c(SCC(=O)c2ccc3ccccc3c2)nnc1-c1cccs1`, for which the inhibition was -1.02%.

Consider `COc1ccccc1-c1nc(SC)n[nH]1`, for which the inhibition was -6.03%.

As for `CCOc1ccc2nc(/N=C/c3nc(-c4ccccc4)oc3O)sc2c1`, the inhibition is 54.2% (active).

Turning to `CC(C)NC(=O)NC(=O)CSc1nnc(-c2ccccc2F)n1N`, the inhibition was -1.13%.

For the compound `COc1ccc([N+](=O)[O-])cc1N(CC(O)Cn1nnc2ccccc21)S(=O)(=O)c1ccc(C)cc1` (centres undefined), the inhibition was 99% (active).

Consider `CC(C(=O)NCC1CCCCC1)N(C)Cc1cccc(Cl)c1` (centres undefined), for which the inhibition is -1.13%.

`N#C/C(C(=S)Nc1ccccc1)=C1/NN=C(N2CCOCC2)N1c1ccccc1`: the inhibition is 4.1%.

Take `COc1ccc(-c2csc(NC(=O)COC(=O)Cc3ccc(Cl)cc3Cl)n2)cc1`: the inhibition was 1.41%.

Consider `Nc1nc(-c2sc3nc4c(cc3c2N)CCCC4)nc(N2CCOCC2)n1`, for which the inhibition is 47%.

For the compound `CC1CCN(S(=O)(=O)c2ccc(S(=O)(=O)NCc3cccnc3)cc2)CC1`, the inhibition is -2.4%.

Regarding `CCOC(=O)c1cc(C#N)c(N2CCCCC2)nc1-c1ccccc1`, the inhibition was 53.9% (active).

`COc1ccc(C)cc1NC(=O)CSc1nnc(CC(=O)Nc2ccccc2F)n1C`: the inhibition was -0.88%.

As for `O=C(CSc1cccc[n+]1[O-])c1ccc(Cl)cc1`, the inhibition was 1.35%.

For the compound `CCOC(=O)/C(=C\c1ccc([N+](=O)[O-])cc1)C(=O)c1cc(C(C)=O)c(Nc2ccccc2)s1`, the inhibition is 101% (active).

Take `COc1ccccc1N1CCN(C(=O)c2cn(-c3ccccc3)nc2-c2cccnc2)CC1`: the inhibition is 84.2% (active).

Regarding `O=c1[nH]oc(O)c1-c1ncc(C(F)(F)F)cc1Cl`, the inhibition is -7.85%.

Take `Fc1ccc2[nH]c3c(N4CCSCC4)ncnc3c2c1`: the inhibition was 35.5%.

`Cn1c(=O)n(C)c2cc(S(=O)(=O)N3CCCc4ccccc43)ccc21`: the inhibition is 47.6%.

Turning to `CC(C)OCCCNC(=O)c1cc(Sc2ccc(F)cc2)nc2ccccc12`, the inhibition is 50.2% (active).

In the case of `CCCCOC(=O)c1ccc(N2C(=O)CC(N3CCN(C/C=C/c4ccccc4)CC3)C2=O)cc1` (centres undefined), the inhibition is -5.72%.

As for `CCCn1c(SCC(=O)Nc2cccc(C(=O)OCC)c2)nnc1-c1ccoc1C`, the inhibition is 23.8%.

Turning to `COc1ccc(/C=C/C(=O)Nc2ccc3c(c2)OCCO3)cc1OC`, the inhibition is 13.8%.

Regarding `CC(O)c1cccc(NC(=O)Cc2cccc3ccccc23)c1` (centres undefined), the inhibition is 4.7%.

Take `O=C(Nc1ccc2c(c1)CCC2)c1ccc(Br)s1`: the inhibition was 14.6%.

Regarding `CC(C)C1Nc2c(C(=O)O)cccc2C(Nc2ccccc2C(=O)O)C1(C)C` (centres undefined), the inhibition is 0.14%.

On to `O=C(O)C1C2CC2CN1C(=O)c1ccc(Cl)cc1Cl` (centres undefined), for which the inhibition was -2.09%.

Consider `O=C(Cn1cnc([N+](=O)[O-])n1)NCCc1ccccc1`, for which the inhibition was 21.8%.

As for `COc1ccc(OC)c(Nc2nc(-c3ccc(O)c(O)c3)cs2)c1`, the inhibition is 20.7%.

Take `CC1=NN(c2ccccc2)C(=O)C1C(=O)c1ccc([N+](=O)[O-])cc1` (centres undefined): the inhibition is -7.88%.

For `Cc1nnc(SC(C(=O)Nc2cc(Cl)cc(Cl)c2)c2ccccc2)[nH]c1=O` (centres undefined), the inhibition is -10.6%.

Turning to `Cc1ccc(-n2c(=O)c(C#N)cc3c(=O)n4ccccc4nc32)cc1C`, the inhibition is 2.63%.

With `O=C(NCCN1CCOCC1)[C@H](Cc1ccccc1)N1C(=O)c2ccccc2C1=O`, the inhibition was -3.08%.

For the compound `COc1ccc(Cc2n[nH]c(=S)n2NC(=O)Nc2ccc(C)cc2)cc1`, the inhibition was -2.58%.

Take `COc1cccc(CC2(CO)CCCN(CC3=Cc4cc(OC)ccc4OC3)C2)c1` (centres undefined): the inhibition was -1.53%.

With `CCn1c(CSCc2c(Cl)cccc2Cl)n[nH]c1=S`, the inhibition was 81.2% (active).

As for `O=C1/C(=C\c2cccnc2)CN(Cc2ccccc2)C/C1=C\c1cccnc1`, the inhibition was 100% (active).

In the case of `CCN(CC)C(=O)C(=O)Nc1cccc(Br)c1`, the inhibition is -4.3%.

With `C/C(=N\OCC(=O)Nc1ccc(Br)cc1)c1cccs1`, the inhibition is -1.5%.

Regarding `Cc1nc2sc3c(c2c(=O)n1NC(=O)CCl)CCCC3`, the inhibition was -0.99%.

On to `COc1ccc(OC)c(S(=O)(=O)NCCC(C)C)c1`, for which the inhibition is -7.99%.

For `CC1CCCN(S(=O)(=O)c2ccc(C(=O)Nc3nnc(-c4ccncc4)o3)cc2)C1` (centres undefined), the inhibition was 12.2%.

With `COc1ccc(S(=O)(=O)N(C)CC(=O)N2CCCC2)cc1Cl`, the inhibition was -0.12%.

In the case of `CCOc1cc(C2C(C(=O)OC(C)C)=C(C)NC3=C2C(=O)CCC3)cc([N+](=O)[O-])c1O` (centres undefined), the inhibition is 8.32%.
